# PglD DTNB: C. jejuni PglD acetyltransferase inhibitors, primary screen, biochemical, DTNB colorimetric, single point. UDP-N-acetylbacillosamine N-acetyltransferase PglD (Campylobacter jejuni). purified PglD enzyme, DTNB colorimetric CoA detection. inhibition, % at 12.5 µM. 360,000 tested, 0.098% active; in the data active = inhibition above about 16%, passing the limit was not always enough
# CFTR F508del cor: F508del CFTR correction, initial screen, CFBE line, single point; 350,000 tested, 0.36% active; CFBE cells, YFP halide quenching; stimulated with forskolin plus potentiator P3; % fluorescence drop versus neutral controls; activity (quench increase), % at 7.58 µM;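 active = mean added fluorescence quench of at least 8% versus neutral control, with both replicates also reaching 8%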;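 note: cells transiently co-express mutant CFTR-F508del with the halide-sensitive YFP; corrector assay measuring rescue of mutant channel to the surface after 24 h compound exposure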
# Casp6 inh: human caspase-6 inhibitors, primary screen, biochemical, VEID-R110 fluorescence, single point, set 2. P55212. purified caspase-6, Z-VEID-R110 cleavage fluorescence. inhibition, % at 12.5 µM. 350,000 tested, 0.53% active. AID 686996, 2013;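 active = mean inhibition across replicates at least about 35%, with every replicate also reaching that limit, limit read from the data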;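 note: 0% = median of neutral control wells and 100% = no fluorescence left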
# Target sequence (P55212 24-179 limits assumed): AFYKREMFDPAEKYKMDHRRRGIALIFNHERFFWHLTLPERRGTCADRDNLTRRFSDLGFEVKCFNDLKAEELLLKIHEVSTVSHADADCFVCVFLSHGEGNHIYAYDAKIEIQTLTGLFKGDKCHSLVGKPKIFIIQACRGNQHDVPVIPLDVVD
# Target sequence (P55212 194-293 limits assumed): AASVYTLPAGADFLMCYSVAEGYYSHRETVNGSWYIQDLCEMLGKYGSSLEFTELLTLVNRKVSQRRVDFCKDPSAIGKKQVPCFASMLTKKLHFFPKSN
# ALR H2O2 inh: inhibitors of human ALR sulfhydryl oxidase, primary screen, biochemical, H2O2 detection, HRP-luminol luminescence, single point | FAD-linked sulfhydryl oxidase ALR (Homo sapiens), P55789 | purified ALR, DTT oxidation | inhibition, % (concentration not given with the values) | 290,000 tested, 3.8% active | AID 485317, 2010;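 active = mean replicate inhibition above about 79%, with every replicate also reaching it, limit read from the data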
# Target sequence (P55789 whole entry, looked up): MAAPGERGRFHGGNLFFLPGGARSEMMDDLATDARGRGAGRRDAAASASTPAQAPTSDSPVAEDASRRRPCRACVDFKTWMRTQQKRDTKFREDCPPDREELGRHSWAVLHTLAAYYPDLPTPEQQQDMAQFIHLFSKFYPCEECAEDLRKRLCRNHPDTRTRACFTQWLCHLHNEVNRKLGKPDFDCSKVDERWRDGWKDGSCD
# Env fusion inh: inhibitors of HIV-1 Env-driven cell-cell fusion, primary screen, HeLa-JRFL effector, CEM21 target cells, luciferase | inhibition, % at 12.3 µM | 360,000 tested, 1.1% active;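 active = mean replicate inhibition score of at least 50 and every replicate individually at or above 50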;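 note: 0% = plate neutral controls and 100% = maraviroc near 300 nM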
# NSD2 inh: NSD2 histone methyltransferase inhibitors, primary screen, biochemical, AlphaScreen, single concentration, set 2. Histone-lysine N-methyltransferase NSD2 (Homo sapiens), O96028. NSD2 peptide methylation, 120 min. inhibition, % at 12.5 µM. 310,000 tested, 0.54% active. AID 743445, 2014; in the data active = inhibition above about 50%
# An asterisk follows results filed as active; i = inactive; x = no result shown; [ ] = another dose, or the depositor's remark. An excerpt weighted towards active compounds, which were near 4.1% of everything screened.
SMILES,PglD DTNB,CFTR F508del cor,Casp6 inh,ALR H2O2 inh,Env fusion inh,NSD2 inh
COc1cccc(-c2csc(N3CCN(C(=O)Nc4ccc(Cl)cc4)CC3)n2)c1,x,0.8,-0.7,-2.5,22.7,-4.4
CO[C@H]1CN(C)C(=O)c2ccc(NC(=O)c3ccc(F)cc3)cc2OC[C@H](C)N(C(C)=O)C[C@H]1C,x,-0.4,x,x,x,x
COc1cccc(NC(=O)C[C@@H]2CC[C@H]3[C@H](COc4ccc(NC(=O)C5CCOCC5)cc4C(=O)N3C)O2)c1,x,1.5,x,x,-2.0[16.7 µM],x
CC(=O)N1CCN=C1SCc1cccc(F)c1,-0.6,-1.6,-3.6,97.0*,1.0,-2.7
CN(C)S(=O)(=O)c1ccc(Cl)c(NC(=O)CSc2nnnn2-c2ccc(O)cc2)c1,x,1.4,0.4,x,12.2,1.5
O=C(CSc1ccc(F)cc1)N1CCN(S(=O)(=O)c2ccccc2)CC1,-1.3,-0.9,2.2,x,-11.6,2.6
CO[C@H]1CN(C)C(=O)c2cc(NC(=O)Nc3ccccc3)ccc2OC[C@@H](C)N(CC2CC2)C[C@H]1C,-0.9,0.4,x,x,x,x
Cc1nc(SCc2cccnc2)[nH]c(=O)c1C,5.1,x,x,98.6*,x,-4.4
CCC(c1nnnn1CCOC)N(Cc1ccc(C)cc1)Cc1cc2cc(OC)ccc2[nH]c1=O (configuration not stated),5.3,x,x,-33.0,x,-3.0
COc1cccc(S(=O)(=O)N2CCC3(CC2)CN(C(=O)Nc2cccc(F)c2)[C@@H](CO)c2[nH]c4cc(OC)ccc4c23)c1,x,1.5,-0.4,x,72.4*[16.7 µM],x
CCOc1ccc(NS(=O)(=O)c2ccc(NS(=O)(=O)c3ccccc3)cc2)cc1,1.5,x,x,-4.4,-54.6,-1.3
CN(C)C(=O)[C@@H]1[C@@H](CO)[C@@H]2Cn3c(ccc(C4=CCCC4)c3=O)[C@H]1N2C(=O)Nc1ccccc1,5.3,x,0.7,x,15.7[16.7 µM],x
CC(C)n1c2ccccc2c2cc([N+](=O)[O-])ccc21,x,x,1.8,4.2,24.9,-0.1
CO[C@H]1CN(C)C(=O)c2cc(NC(=O)Nc3ccc(C(F)(F)F)cc3)ccc2OC[C@H](C)NC[C@@H]1C,-3.3,1.7,x,x,-2.2[16.7 µM],x
C[C@@H]1CN([C@H](C)CO)C(=O)c2cc(Br)cnc2O[C@@H]1CN(C)C(=O)C1CCCCC1,1.8,0.1,-3.1,x,-5.9[16.7 µM],x
CNC[C@@H]1OCCCC[C@H](C)Oc2ccc(N(C)C)cc2C(=O)N([C@@H](C)CO)C[C@H]1C,x,-1.3,x,x,-5.0[16.7 µM],x
Cc1ccc2c(c1)C(=C(C#N)C#N)CCN2,x,2.5,0.4,x,76.1*,1.3
Oc1ccccc1N1CCN(CC(O)COCc2ccccc2Cl)CC1 (configuration not stated),x,-1.0,-1.0,99.0*,-6.7,2.1
C/C(=N\NC(=O)Cc1csc(N2CCOCC2)n1)c1ccccc1,-3.1,x,x,4.5,-8.4,-0.2
COc1cccc2cc(C(=O)C3=C(O)C(=O)N(c4cc(C)on4)C3c3cccs3)oc12 (configuration not stated),x,-0.3,11.6,97.7*,-9.3,8.1
COc1ccc(NC(=O)CC2C(=O)Nc3ccccc3N2CC(=O)N2CCCC2)cc1 (configuration not stated),x,3.9,0.4,98.0*,-10.8,-1.2
CC[C@@]12C(=O)N(c3ccc(C)cc3)C(=O)N1[C@H](c1ccc(OC)cc1)[C@@H]1C(=O)N(C(C)(C)C)C(=O)[C@@H]12,2.4,0.4,0.1,-10.8,79.8*,x
CCN(CC)c1ccc(/C=N/NC(=S)NCc2ccco2)cc1,x,x,0.6,98.6*,0.8,-0.8
Oc1ccc(/C=N/Nc2cccc3cccnc23)c(O)c1,8.8,x,6.0,83.7*,-228.0,x
Cc1ccc(C)c(NC(=O)CSc2nc3c(c(=O)n2C)SC(C)C3)c1 (configuration not stated),0.1,8.7*,2.8,47.7,12.4,x
SMILES,PglD DTNB,CFTR F508del cor,Casp6 inh,ALR H2O2 inh,Env fusion inh,NSD2 inh
COc1ccc(/C=N/Nc2cc(C)nc3ccc(Br)cc23)cc1,-7.8,-3.2,-6.2,6.2,-14.2,-2.9
C/C(=N\NS(=O)(=O)c1ccc(Cl)cc1)c1ccc(O)cc1,x,-1.2,0.1,95.7*,x,-4.7
Cn1cccc1CC(=O)N/N=C/c1ccc([N+](=O)[O-])cc1,0.8,-4.7,1.6,98.9*,-3.5,-1.9
O=C(Oc1ccccc1-c1csnn1)c1cccs1,x,-1.2,2.5,99.3*,1.1,6.9
CC(Oc1ccccc1)C(=O)N1CCN=C1SCc1ccc(F)cc1 (configuration not stated),x,2.4,-1.5,96.3*,16.5,-0.3
CCOc1ccccc1N1CC(C(=O)NCCc2ccc(S(N)(=O)=O)cc2)CC1=O (configuration not stated),1.6,x,x,-9.1,-69.6,-1.1
N#Cc1cnn(-c2ccccc2)c1NC(=O)CN1CCN(c2ccccc2)CC1,-4.5,-0.7,-1.2,96.5*,-3.5,2.4
Cc1nn(C(C)(C)C)c(C)c1/C=N/OC(=O)Nc1ccc(Cl)c(Cl)c1,0.6,2.1,-1.2,-14.9,64.8*,-2.1
CS(=O)(=O)Nc1ccc2c(c1)[C@@H]1C[C@H](CC(=O)NCc3ccc(-c4ccccc4)cc3)O[C@@H](CO)[C@@H]1O2,-0.4,-0.4,x,x,x,x
CCOc1ccc(N(CC(=O)Nc2ccc(OC)cc2)C2=NC3CS(=O)(=O)CC3S2)cc1 (configuration not stated),-2.9,1.4,-1.2,98.6*,6.5,x
Cn1c(-c2ccccc2)c[n+]2c1-c1ccccc1C2,x,2.3,-0.9,-7.8,56.7*,-1.4
CC(C)c1ccc(NC2CCCN(C(=O)c3cnc4ccccn4c3=O)C2)cc1 (configuration not stated),-4.7,0.1,1.4,94.5*,x,2.6
COc1cc(C(=O)N/N=C/c2ccc3c(c2)c2ccccc2n3C)ccc1O,1.7,3.8,-2.7,99.5*,-104.4,-1.2
O=C1c2ccccc2C(Nc2ccc3c(c2)OCO3)N1Cc1ccc2c(c1)OCO2 (configuration not stated),0.6,-0.9,-0.5,8.6,6.7,x
Cc1ccccc1COC[C@H](CC(C)C)N1CCN(C(=O)c2cccc(C(F)(F)F)c2)CCC1=O,1.2,1.8,3.7,x,72.0*,x
COc1ccc(NC(=O)Nc2ccc3c(c2)C(=O)N([C@@H](C)CO)C[C@H](C)[C@H](CN(C)S(=O)(=O)c2ccc(C)cc2)O3)cc1,1.3,3.3,0.0,x,78.5*[16.7 µM],x
CC(OC(=O)c1cccs1)C(=O)NC1CCCCC1C (configuration not stated),-0.1,28.6*,-1.8,1.7,x,-0.2
O=C(NCC(c1ccco1)N1CCN(c2ccc(F)cc2)CC1)C(=O)NC1CC1 (configuration not stated),1.7,-0.1,-1.2,5.6,-46.7,2.7
O=C1NC(=S)S/C1=C\C=C\c1ccc([N+](=O)[O-])o1,-7.2,-16.5,96.1*,x,i,x
CCCNC(=O)N1C[C@@H](C)[C@H](OC)CN(C)C(=O)c2ccc(NS(C)(=O)=O)cc2OC[C@@H]1C,1.6,-4.4,1.7,x,3.1[16.7 µM],x
CN(CC(=O)NCCc1ccccc1)S(=O)(=O)c1cccc2nsnc12,x,x,x,-1.5,19.9,-1.0
C[C@@H]1CN([C@H](C)CO)C(=O)Cc2cc(NC(=O)c3ccncc3)ccc2O[C@@H]1CN(C)CC1CC1,-1.9,-1.4,-0.7,x,-0.9[16.7 µM],x
